Test results reported in PubChem BioAssay AID493179 (National Center for Advancing Translational Sciences (NCATS), 2011).
Results filed as inconclusive are left out. Activity calls are given as the source filed them. Calls follow the shape of the dose curve; as a rule, active = well fitted inhibition curve with a large enough effect; inconclusive = small, poorly fitted or top-dose-only effect; inactive = flat fitted curve, though single readings scatter.

Test: Secondary Assay for General miRNAs Modulators and/or Inhibitors/Activators of miR-21: miR-30 Firefly Luciferase Assay for second round cherrypicks
Details: HeLa miR-30 FLuc reporter, luminescence, 48 h
Excerpt: MLPCN Grant: 1 R21 NS059478-01 Assay Provider: Qihong Huang, The Wistar Institute NCGC Assay Overview: MicroRNAs (miRNAs) are endogenously encoded small (~20-25 nucleotides), nonprotein-coding RNAs that are involved in post-transcriptional repression of target messenger RNAs (mRNAs) (Le and Hannon, 2004). Estimated to be involved in the regulation of 30% of all protein-coding mRNAs (Filipowicz et al., 2008), miRNAs play a significant role in many biological processes including cellular differentiation and tissue development (Ghildiyal and Zamore, 2009). […] Compounds active in the miR-21 FLuc assay were clustered using Leadscope and active chemical series were prioritized based on chemical properties, potential for medicinal chemistry optimization, and SAR. Within each chemical series, representative compounds were re-acquired to test for activity in a secondary assay based on the quality of their CRC, efficacy, and potency. […]
NCGC Assay Protocol Summary: Reagents: HeLa cells stably expressing firefly luciferase (FLuc) under the control of a CMV promoter (upstream) and a miR-30 binding sequence directly downstream of the gene. […] After a 15 minute incubation to allow for cell lysis, luciferase activity was measured using a ViewLux CCD imager (PerkinElmer), with an average exposure time of 2-12 seconds. […]

O=c1c2ccccc2nc(Cc2ccccc2)n1-c1ccccc1
Potency: 20 µM (active)
